Reference: PubChem BioAssay (NCI)
This is part of a sample that, as a whole, favours compounds with a hit. Of some 79,000 tested, about 15% had one in any assay. Activity calls are given as the source filed them. Cut-off read from the data, not from the text of the source: active = growth inhibition above about 70%; inactive = the rest.

Legend:
[1] = NCI Yeast Anticancer Drug Screen. Data for the rad52 strain (AID 147);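 note: 0% = growth of vehicle-treated control cultures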; settings: S. cerevisiae rad52 mutant growth inhibition, active compounds read high
Method in brief: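 Growth of repair-deficient yeast cells was compared between compound-treated and vehicle-treated cultures to give percent inhibition.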

[2] = NCI Yeast Anticancer Drug Screen. Data for the wt1 strain (AID 149);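 note: 0% = growth of vehicle-treated wt1 cultures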; settings: S. cerevisiae wt1 strain (SPY 50644) growth inhibition, active compounds read high
Method in brief: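 Yeast wt1 strain exposed to compounds; growth inhibition measured relative to vehicle-treated controls.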

[3] = NCI Yeast Anticancer Drug Screen. Data for the rad50EPP+ strain (AID 151);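 note: 0% = growth of vehicle-treated control cultures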; settings: S. cerevisiae rad50 mutant strain, active compounds read high
Method in brief: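 Measured: growth inhibition of rad50EPP+ yeast. Reference: vehicle-treated controls. Screen uses strains with defined genetic alterations in DNA damage repair or cell cycle control.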

[4] = NCI Yeast Anticancer Drug Screen. Data for the mgt1 strain (AID 153); settings: S. cerevisiae mgt1 mutant growth inhibition, active compounds read high
Method in brief: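 Compounds were applied to mgt1 mutant yeast, and growth was then compared against vehicle-treated control cultures to give percent inhibition.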

[5] = NCI Yeast Anticancer Drug Screen. Data for the rad50 strain (AID 155);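 note: 0% = growth of vehicle-only cultures of the same strain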; settings: S. cerevisiae rad50 strain growth inhibition, active compounds read high
Method in brief: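 Yeast carrying a defined DNA repair defect were exposed to test compounds, and growth was compared with vehicle-treated controls to give percent inhibition.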

[6] = NCI Yeast Anticancer Drug Screen. Data for the mec2-1 strain (AID 157); settings: S. cerevisiae mec2-1 strain, active compounds read high
Method in brief: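 Compounds were applied to mec2-1 yeast cells. Their growth was then compared with that of vehicle-treated cultures to give growth inhibition.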

[7] = NCI Yeast Anticancer Drug Screen. Data for the sgs1 mgt1 strain (AID 161);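 note: 0% = growth of cultures given vehicle only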; settings: S. cerevisiae sgs1 mgt1 strain, active compounds read high
Method in brief: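 Compounds are added to genetically altered yeast, and growth is compared with cultures given vehicle alone to give percent inhibition.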

[8] = NCI Yeast Anticancer Drug Screen. Data for the CLN2oe strain (AID 163);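 note: 0% = growth of vehicle-only control cultures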; settings: S. cerevisiae CLN2oe strain, active compounds read high
Method in brief: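 Cells of an engineered yeast line with disturbed cell-cycle regulation are treated with compound. Inhibition of growth is then calculated relative to the vehicle-treated reference.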

[9] = NCI Yeast Anticancer Drug Screen. Data for the cln2 rad14 strain (AID 165);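 note: 0% = growth equal to vehicle treated cultures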; settings: S. cerevisiae cln2 rad14 strain, active compounds read high
Method in brief: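 Strain: cln2 rad14 yeast, altered in cell cycle control and DNA damage repair. Read-out: growth inhibition vs vehicle.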

[10] = NCI Yeast Anticancer Drug Screen. Data for the bub3 strain (AID 167); settings: S. cerevisiae bub3 mutant strain, active compounds read high
Method in brief: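 Compounds were applied to a genetically altered yeast strain carrying a cell-cycle control defect. Growth inhibition was scored against vehicle-treated controls.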

[11] = NCI Yeast Anticancer Drug Screen. Data for the wt2 strain (AID 169);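 note: 0% = growth of vehicle-treated yeast cultures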; settings: S. cerevisiae wt2 strain growth inhibition, active compounds read high
Method in brief: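 Growth of compound-treated yeast is measured and expressed as inhibition relative to vehicle-only controls.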

[12] = NCI Yeast Anticancer Drug Screen. Data for the mlh1 strain (AID 171);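 note: 0% = growth of vehicle-treated control cultures of the same strain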; settings: S. cerevisiae mlh1 strain growth inhibition, active compounds read high
Method in brief: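 Test agents were incubated with yeast bearing a defined DNA damage repair or cell cycle control alteration; values are growth inhibition normalised to vehicle-treated cultures.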

[13] = NCI Yeast Anticancer Drug Screen. Data for the sgs1 strain (AID 173);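 note: 0% = growth of vehicle-only control cultures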; settings: S. cerevisiae sgs1 mutant, active compounds read high
Method in brief: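 Strain with an altered DNA repair or cell cycle pathway exposed to compound. Growth then measured. Value = inhibition versus vehicle control.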

[14] = NCI Yeast Anticancer Drug Screen. Data for the mlh1 rad18 strain (AID 175); settings: S. cerevisiae mlh1 rad18 strain growth inhibition, active compounds read high
Method in brief: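 A repair-deficient yeast strain is exposed to test compound, and growth is scored relative to vehicle-treated controls.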

[15] = NCI Yeast Anticancer Drug Screen. Data for the rad18 strain (AID 177); settings: S. cerevisiae rad18 mutant growth inhibition, active compounds read high
Method in brief: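 DNA-repair-defective yeast; compound treatment; growth inhibition scored against vehicle.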

[16] = NCI Yeast Anticancer Drug Screen. Data for the rad14 strain (AID 159);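 note: 0% = growth of vehicle-treated control cultures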; settings: S. cerevisiae rad14 strain growth inhibition, active compounds read high
Method in brief: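 Yeast cells carrying a defined DNA-repair defect were exposed to compounds, and growth inhibition was calculated relative to vehicle-treated control cultures.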

[17] = at 5.0 µM (retest, dose inferred, filed as 0.5)
[18] = at 50.0 µM (retest, dose inferred, filed as 5.0)

Measured: growth inhibition

O=C(O)Cc1cc(F)ccc1C(=O)O
inactive: [1]; at 1.2 µM 3% | [1]; at 3.7 µM 4% | [1]; at 11.0 µM 7% | [1]; at 33.0 µM 12% | [1]; at 100.0 µM 28% | [2]; at 1.2 µM 3% | [2]; at 3.7 µM 7% | [2]; at 11.0 µM 13% | [2]; at 33.0 µM 16% | [2]; at 100.0 µM 25% | [3]; at 1.2 µM -2% | [3]; at 3.7 µM -6% | [3]; at 11.0 µM -13% | [3]; at 33.0 µM -26% | [3]; at 100.0 µM -15% | [4]; at 1.2 µM -1% | [4]; at 3.7 µM 3% | [4]; at 11.0 µM 9% | [4]; at 33.0 µM 28% | [4]; at 100.0 µM 48% | [5]; at 1.2 µM 3% | [5]; at 3.7 µM 3% | [5]; [17] -2% | [5]; at 11.0 µM 6% | [5]; at 33.0 µM 12% | [5]; [18] 45% | [5]; at 50.0 µM 5.3% | [5]; at 100.0 µM 29% | [6]; at 1.2 µM -1% | [6]; at 3.7 µM 0% | [6]; [17] 1% | [6]; at 11.0 µM 3% | [6]; at 33.0 µM 11% | [6]; [18] 2% | [6]; at 50.0 µM 29.9% | [6]; at 100.0 µM 30% | [7]; [17] -8% | [7]; [18] 65% | [7]; at 50.0 µM 21.2% | [8]; at 1.2 µM 1% | [8]; at 3.7 µM 4% | [8]; at 11.0 µM 12% | [8]; at 33.0 µM 7% | [8]; at 100.0 µM 12% | [9]; [17] -2% | [9]; [18] 5% | [10]; at 1.2 µM -1% | [10]; at 3.7 µM -2% | [10]; [17] 8% | [10]; at 11.0 µM 1% | [10]; at 33.0 µM 4% | [10]; [18] 66% | [10]; at 100.0 µM 17% | [11]; at 1.2 µM 2% | [11]; at 3.7 µM 6% | [11]; at 11.0 µM 13% | [11]; at 33.0 µM 18% | [11]; at 100.0 µM 42% | [12]; at 1.2 µM 5% | [12]; at 3.7 µM 2% | [12]; at 11.0 µM 7% | [12]; at 33.0 µM 15% | [13]; at 1.2 µM 2% | [13]; at 3.7 µM 7% | [13]; at 11.0 µM 9% | [13]; at 33.0 µM 21% | [13]; at 100.0 µM 65% | [14]; [17] -5% | [14]; at 50.0 µM 38.3% | [15]; at 1.2 µM 3% | [15]; at 3.7 µM 1% | [15]; at 11.0 µM 0% | [15]; at 33.0 µM 12% | [15]; at 100.0 µM 42%
active: [9]; at 50.0 µM 94.5% | [10]; at 50.0 µM 73.5% | [12]; at 100.0 µM 76% | [14]; [18] 75%

CC(O)=NC(Cc1ccc2ccccc2c1)C(O)=NC(Cc1ccc(Cl)cc1)C(O)=NC(Cc1c[nH]c2ccccc12)C(O)=NC(CO)C(O)=NC(Cc1ccc(O)cc1)C(O)=NC(CCCN=C(N)N)C(O)=NC(CC(C)C)C(O)=NC(CCCN=C(N)N)C(=O)N1CCCC1C(O)=NC(C)C(=N)O (stereo unspecified)
active: [14]; [18] 70%
inactive: [1]; at 1.2 µM -7% | [1]; at 3.7 µM -8% | [1]; at 11.0 µM -4% | [1]; at 33.0 µM 4% | [1]; at 100.0 µM 16% | [2]; at 1.2 µM -2% | [2]; at 3.7 µM -4% | [2]; at 11.0 µM -5% | [2]; at 33.0 µM -3% | [2]; at 100.0 µM -1% | [3]; at 1.2 µM -4% | [3]; at 3.7 µM 2% | [3]; at 11.0 µM 11% | [3]; at 33.0 µM 16% | [3]; at 100.0 µM 11% | [4]; at 1.2 µM -3% | [4]; at 3.7 µM -2% | [4]; at 11.0 µM -4% | [4]; at 33.0 µM -5% | [4]; at 100.0 µM 6% | [5]; at 1.2 µM -5% | [5]; at 3.7 µM -2% | [5]; [17] -9% | [5]; at 11.0 µM 1% | [5]; at 33.0 µM 3% | [5]; [18] 16% | [5]; at 50.0 µM 18.1% | [5]; at 100.0 µM 25% | [6]; at 1.2 µM -2% | [6]; at 3.7 µM -3% | [6]; [17] -14% | [6]; at 11.0 µM -4% | [6]; at 33.0 µM -2% | [6]; [18] -6% | [6]; at 50.0 µM 1.1% | [6]; at 100.0 µM 3% | [16]; at 1.2 µM -5% | [16]; at 3.7 µM 1% | [16]; at 11.0 µM 4% | [16]; at 33.0 µM 7% | [16]; at 100.0 µM 24% | [7]; [17] 2% | [7]; [18] 20% | [7]; at 50.0 µM 3% | [9]; [17] -5% | [9]; [18] 18% | [9]; at 50.0 µM 12.2% | [10]; at 1.2 µM -2% | [10]; at 3.7 µM -1% | [10]; [17] 39% | [10]; at 11.0 µM -4% | [10]; at 33.0 µM -1% | [10]; [18] 32% | [10]; at 50.0 µM 19.9% | [10]; at 100.0 µM 1% | [11]; at 1.2 µM -9% | [11]; at 3.7 µM -10% | [11]; at 11.0 µM -2% | [11]; at 33.0 µM 11% | [11]; at 100.0 µM 2% | [12]; at 1.2 µM -7% | [12]; at 3.7 µM -4% | [12]; at 11.0 µM -3% | [12]; at 33.0 µM 3% | [12]; at 100.0 µM 17% | [13]; at 1.2 µM -21% | [13]; at 3.7 µM -18% | [13]; at 11.0 µM -17% | [13]; at 33.0 µM 3% | [13]; at 100.0 µM 44% | [14]; [17] 52% | [14]; at 50.0 µM 58.4% | [15]; at 1.2 µM -6% | [15]; at 3.7 µM -6% | [15]; at 11.0 µM -3% | [15]; at 33.0 µM 1% | [15]; at 100.0 µM 35%
